# Results published in PubChem BioAssay.
# “And” between values parts separate entries of the source, which are not always exact repeats. Equal entries are not always repeated. The source made the active and inactive calls.
# Assays:
# [1] = tested on: Plasmodium falciparum Sir2 (PF13_0152, Sir2A); experiment: pfSir2 binders on small-molecule microarrays, primary screen, biochemical, small-molecule microarray, 635 nm fluorescence (AID 1098); conditions: small-molecule microarray binding, fluorescence 635 nm; higher = more signal;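 also: score merges spot fluorescence intensity with its signal-to-noise ratio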
# [2] = small-molecule microarray binders of probe aDKK1, primary screen, biochemical, biotinylated probe, 635/667 nm fluorescence (AID 1099); conditions: higher = more signal;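 also: score merges 667nm spot fluorescence with signal to noise across triplicate slides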
# [3] = small-molecule microarray binders of probe aCHRDL2, primary screen, biochemical, biotinylated probe, 635/667 nm fluorescence (AID 1100); conditions: higher = more signal
# [4] = splicing luciferase reporter signal modulators, primary screen, spliceosome inhibition project, cell-based, HEK293, splice +/- reporter (AID 1101); conditions: luminescence, 24 h, higher = more signal, called active from +8 up or from −8 down;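 also: HEK293 cells carrying a splicing-competent luciferase reporter gene; test concentration not given here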
# [5] = biological target: Fibroblast growth factor 10 (Homo sapiens) (UniProt O15520); experiment: FGF10 binders on small-molecule microarrays, primary screen, biochemical, small-molecule microarray, 635 nm fluorescence (AID 1102); conditions: FGF10 binding, fluorescence 635 nm, higher = more signal
# Sequence of Fibroblast growth factor 10 (Homo sapiens) (O15520 whole entry, looked up): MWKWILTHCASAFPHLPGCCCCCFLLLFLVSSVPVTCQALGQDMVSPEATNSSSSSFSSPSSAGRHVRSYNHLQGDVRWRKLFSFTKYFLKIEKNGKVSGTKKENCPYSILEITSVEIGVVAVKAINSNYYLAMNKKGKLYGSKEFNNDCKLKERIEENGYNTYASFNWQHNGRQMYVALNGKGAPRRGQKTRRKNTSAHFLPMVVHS
# [6] = tested on: glycogen synthase kinase-3 (GSK3A per assay name; protocol says GSK3B); experiment: GSK3 binders on small-molecule microarrays, primary screen, biochemical, small-molecule microarray, 635 nm fluorescence, GSK3A (AID 1103); conditions: small-molecule microarray binding, fluorescence 635 nm; higher = more signal; also: the record names both GSK3A and GSK3B
# [7] = biological target: Epidermal growth factor receptor (Homo sapiens) (UniProt P00533); experiment: EGFR binders on small-molecule microarrays, primary screen, biochemical, small-molecule microarray, 635 nm fluorescence (AID 1104); conditions: EGFR binding, higher = more signal;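 also: score merges 667 nm emission intensity with spot signal to noise over triplicate slides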
# Sequence of Epidermal growth factor receptor (Homo sapiens) (P00533 whole entry, looked up): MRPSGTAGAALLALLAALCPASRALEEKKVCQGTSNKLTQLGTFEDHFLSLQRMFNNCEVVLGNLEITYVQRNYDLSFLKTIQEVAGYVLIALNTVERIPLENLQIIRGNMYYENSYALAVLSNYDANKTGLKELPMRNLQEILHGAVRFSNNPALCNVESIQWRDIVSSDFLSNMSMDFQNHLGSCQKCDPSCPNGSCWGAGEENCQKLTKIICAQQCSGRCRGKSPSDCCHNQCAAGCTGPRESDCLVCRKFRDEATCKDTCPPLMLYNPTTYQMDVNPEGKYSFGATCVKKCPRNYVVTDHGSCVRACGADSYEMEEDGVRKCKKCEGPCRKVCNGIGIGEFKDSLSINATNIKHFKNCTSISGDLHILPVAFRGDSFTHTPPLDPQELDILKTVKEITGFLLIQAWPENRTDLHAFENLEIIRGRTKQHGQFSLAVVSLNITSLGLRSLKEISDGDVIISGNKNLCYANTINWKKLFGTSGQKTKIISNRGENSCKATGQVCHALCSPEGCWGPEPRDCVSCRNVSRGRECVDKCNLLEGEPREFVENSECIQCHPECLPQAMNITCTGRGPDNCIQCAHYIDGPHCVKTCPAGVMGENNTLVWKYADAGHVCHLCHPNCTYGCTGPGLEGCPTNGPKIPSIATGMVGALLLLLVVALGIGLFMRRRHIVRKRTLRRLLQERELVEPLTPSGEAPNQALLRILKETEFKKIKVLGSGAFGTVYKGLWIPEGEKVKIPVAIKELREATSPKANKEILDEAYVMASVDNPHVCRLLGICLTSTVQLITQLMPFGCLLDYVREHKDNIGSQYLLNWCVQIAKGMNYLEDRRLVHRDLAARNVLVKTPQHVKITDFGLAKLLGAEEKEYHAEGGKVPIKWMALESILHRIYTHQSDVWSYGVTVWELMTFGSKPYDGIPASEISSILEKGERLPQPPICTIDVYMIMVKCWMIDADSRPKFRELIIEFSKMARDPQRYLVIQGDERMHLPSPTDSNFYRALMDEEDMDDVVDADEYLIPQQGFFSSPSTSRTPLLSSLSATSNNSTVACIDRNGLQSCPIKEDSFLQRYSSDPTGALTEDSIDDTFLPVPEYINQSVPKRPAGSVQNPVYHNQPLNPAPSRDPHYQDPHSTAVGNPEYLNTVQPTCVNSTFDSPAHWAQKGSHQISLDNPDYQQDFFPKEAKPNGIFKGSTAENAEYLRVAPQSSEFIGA
# [8] = biological target: Follistatin-related protein 3 (Homo sapiens) (UniProt O95633); experiment: FSTL3 binders on small-molecule microarrays, primary screen, biochemical, small-molecule microarray, 635 nm fluorescence (AID 1105); conditions: FSTL3 binding, higher = more signal;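 also: score merges emission near 667 nm and signal to noise per printed spot across three slides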
# Sequence of Follistatin-related protein 3 (Homo sapiens) (O95633 whole entry, looked up): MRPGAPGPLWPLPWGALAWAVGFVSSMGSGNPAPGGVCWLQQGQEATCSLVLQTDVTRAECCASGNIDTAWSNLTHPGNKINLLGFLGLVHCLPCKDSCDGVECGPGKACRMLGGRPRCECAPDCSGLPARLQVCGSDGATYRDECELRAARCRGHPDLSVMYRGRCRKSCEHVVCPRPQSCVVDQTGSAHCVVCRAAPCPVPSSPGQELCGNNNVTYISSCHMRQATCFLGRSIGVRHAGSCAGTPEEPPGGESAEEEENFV
# [9] = biological target: Dickkopf-related protein 1 (Homo sapiens) (UniProt O94907); experiment: DKK1 binders on small-molecule microarrays, primary screen, biochemical, small-molecule microarray, 635 nm fluorescence scan (AID 1106); conditions: DKK1 binding, higher = more signal;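 also: score merges emission near 667 nm with signal to noise over three replicate slides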
# Sequence of Dickkopf-related protein 1 (Homo sapiens) (O94907 whole entry, looked up): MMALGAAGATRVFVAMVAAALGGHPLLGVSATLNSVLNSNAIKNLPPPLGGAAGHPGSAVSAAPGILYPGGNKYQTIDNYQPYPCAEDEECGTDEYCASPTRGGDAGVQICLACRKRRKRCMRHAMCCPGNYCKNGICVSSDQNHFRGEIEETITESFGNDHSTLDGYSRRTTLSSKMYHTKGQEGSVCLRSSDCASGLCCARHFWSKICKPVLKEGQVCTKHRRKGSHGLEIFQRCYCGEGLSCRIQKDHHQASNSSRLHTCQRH
# [10] = tested on: Inhibin beta A chain (activin A); experiment: INHBA (activin A) binders on microarrays, primary screen, biochemical, small-molecule microarray, 635 nm fluorescence scan (AID 1107); conditions: small-molecule microarray binding, higher = more signal;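 also: mouse activin A protein probed at 4.33 µg/mL on printed slides; score merges bound-protein fluorescence near 667 nm with spot signal-to-noise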
# [11] = tested on: Human papillomavirus type 1a protein E7 (residues 44-93); experiment: HPV1a E7 fragment binders on microarrays, primary screen, biochemical, small-molecule microarray, residues 44-93, 635 nm fluorescence (AID 1108); conditions: small-molecule microarray binding, fluorescence 635 nm; higher = more signal;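 also: E7 fragment applied at 1 µg/mL in TBST for 1 h at 4 C; score combines spot fluorescence with its signal to noise ratio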
# [12] = modulators of HCV replicon luciferase signal, primary screen, HCV replication inhibitor project, Huh7 cells, luciferase reporter (AID 1109); conditions: 48 h, higher = more signal;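 also: huh7 hepatoma cells harbouring a luciferase neomycin HCV replicon reporter; luciferase luminescence as measure of HCV replicon replication; test concentration not given here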
# [13] = biological target: Left-right determination factor 2 (Homo sapiens) (UniProt O00292); experiment: LEFTY2 binders on small-molecule microarrays, primary screen, biochemical, small-molecule microarray, 635 nm fluorescence scan (AID 1110); conditions: LEFTY2 binding, higher = more signal
# Sequence of Left-right determination factor 2 (Homo sapiens) (O00292 whole entry, looked up): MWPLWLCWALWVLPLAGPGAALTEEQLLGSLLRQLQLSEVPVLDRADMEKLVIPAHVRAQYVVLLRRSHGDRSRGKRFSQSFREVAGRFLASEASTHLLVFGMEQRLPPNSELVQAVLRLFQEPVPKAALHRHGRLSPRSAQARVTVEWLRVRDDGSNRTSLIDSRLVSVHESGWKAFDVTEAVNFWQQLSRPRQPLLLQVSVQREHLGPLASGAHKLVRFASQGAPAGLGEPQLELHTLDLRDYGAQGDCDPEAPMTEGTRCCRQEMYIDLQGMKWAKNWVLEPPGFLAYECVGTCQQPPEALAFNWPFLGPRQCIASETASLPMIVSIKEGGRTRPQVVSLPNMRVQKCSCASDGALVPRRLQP
# [14] = biological target: Calmodulin-1 (Homo sapiens) (UniProt P0DP23); experiment: CALM1 binders on microarrays, EGTA buffer, profiling panel, biochemical, small-molecule microarray, Cy5-labelled CALM1 (AID 1111); conditions: Cy5-CALM1 binding fluorescence, higher = more signal;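 also: labelled calmodulin applied in Tris saline Tween buffer holding calcium plus EGTA and DTT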
# [15] = biological target: Calmodulin-1 (Homo sapiens) (UniProt P0DP23); experiment: calcium-bound CALM1 binders on microarrays, profiling panel, artefact control for SMM control-protein annotation, biochemical, small-molecule microarray, Cy5-labelled CALM1, plus calcium (AID 1112); conditions: Cy5-CALM1 binding fluorescence, higher = more signal;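 also: score merges spot fluorescence with signal to noise from triplicate slides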
# [16] = small-molecule microarray binders of probe aWnt5a, primary screen, biochemical, biotinylated probe, 635/667 nm fluorescence (AID 1113); conditions: higher = more signal;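 also: score merges 667 nm fluorescence intensity with signal-to-noise per printed feature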
# [17] = small-molecule microarray binders of probe aShh, primary screen, biochemical, biotinylated probe, 635/667 nm fluorescence (AID 1114); conditions: higher = more signal;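 also: probe is biotin-labelled aShh protein from a stem cell growth factor screen; measures binding of labelled protein to compounds printed on the slide; score merges feature fluorescence at 667 nm with signal-to-noise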
# [18] = small-molecule microarray binders of probe aNog, primary screen, biochemical, biotinylated probe, 635/667 nm fluorescence (AID 1115); conditions: higher = more signal;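 also: probe is biotinylated aNog protein used at 0.15 µg/mL for 1 h at 4 C; z-score combines 667 nm fluorescence of each spot with its signal to noise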
# [19] = biological target: Torsin-1A-interacting protein 1 (Homo sapiens) (UniProt Q5JTV8); experiment: LAP1 binders from COS7 cell lysate, primary screen, small-molecule microarray, 635/667 nm fluorescence (AID 1116); conditions: COS7-hLAP1 lysate binding, 635 nm fluorescence, higher = more signal
# Sequence of Torsin-1A-interacting protein 1 (Homo sapiens) (Q5JTV8 whole entry, looked up): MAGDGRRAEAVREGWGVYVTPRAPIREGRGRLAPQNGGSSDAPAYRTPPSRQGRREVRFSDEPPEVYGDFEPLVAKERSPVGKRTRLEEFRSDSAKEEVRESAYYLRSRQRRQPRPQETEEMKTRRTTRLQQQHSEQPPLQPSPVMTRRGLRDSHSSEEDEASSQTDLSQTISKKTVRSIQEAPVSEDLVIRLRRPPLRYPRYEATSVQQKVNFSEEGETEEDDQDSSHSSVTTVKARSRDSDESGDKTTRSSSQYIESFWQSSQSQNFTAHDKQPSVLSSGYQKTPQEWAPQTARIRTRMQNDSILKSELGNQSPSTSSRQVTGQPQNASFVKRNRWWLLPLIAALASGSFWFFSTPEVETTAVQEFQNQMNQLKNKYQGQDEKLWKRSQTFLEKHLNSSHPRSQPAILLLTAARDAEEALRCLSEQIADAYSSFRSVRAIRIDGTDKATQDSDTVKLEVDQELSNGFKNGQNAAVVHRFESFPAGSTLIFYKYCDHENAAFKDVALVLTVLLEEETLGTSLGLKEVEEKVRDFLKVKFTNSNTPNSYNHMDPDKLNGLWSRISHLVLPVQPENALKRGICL
# [20] = biological target: Alpha-bungarotoxin (Bungarus multicinctus) (UniProt P60615); experiment: alpha-bungarotoxin binders on microarray, profiling panel, artefact control for SMM control protein annotation, biochemical, small-molecule microarray, Alexa647 label, 635/667 nm fluorescence (AID 1117); conditions: alpha-BTX-A647 binding fluorescence, higher = more signal
# Sequence of Alpha-bungarotoxin (Bungarus multicinctus) (P60615 whole entry, looked up): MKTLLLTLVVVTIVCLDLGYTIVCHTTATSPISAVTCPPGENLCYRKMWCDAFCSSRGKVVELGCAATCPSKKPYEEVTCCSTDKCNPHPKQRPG
Compound,composite z-score [1],composite z-score [2],composite z-score [3],z-score [4],composite z-score [5],composite z-score [6],composite z-score [7],composite z-score [8],composite z-score [9],composite z-score [10],composite z-score [11],z-score [12],composite z-score [13],composite z-score [14],composite z-score [15],composite z-score [16],composite z-score [17],composite z-score [18],composite z-score [19],composite z-score [20]
COC(=O)C1=C(C)N(Cc2ccccc2)C2=C(C(C)=O)[C@H](c3ccccc3)[C@@](O)(C(=O)OC)C(=O)N2[C@@H]1c1ccccc1,0.765 and -0.399,0.156 and -0.547,-0.535 and -0.652,-0.694 (inactive) and -2.98 (inactive),0.686 and 0.158,0.845 and -0.533,0.365 and 0.197,0.796 and 0.145,0.591 and -0.0346,0.174 and 1.21,0.895 and -1.59,-0.396 and 0.347,0.64 and -0.705,-0.271 and -0.503,0.004 and -0.587,-0.0944 and 0.0102,0.151 and -0.0146,-0.205 and -0.342,-0.0984 and -0.136,0.538 and -0.436
CC(C)=NOCc1ccc(-c2cn([C@@H]3COC[C@H]3O)nn2)cc1,-0.257,-0.123,-0.764,1.04 (inactive),0.506,0.114,0.309,0.273,0.455,0.147,-0.0942,0.28,0.679,0.676,-0.358,-0.143,-0.17,-0.248,0.507,-0.175
